Here are results for 23 compounds from PubChem BioAssay (NCATS).

SMILES strings stand for the structures. Records with an inconclusive call do not appear. The source made the active and inactive calls. Calls come from the whole dose curve; as a rule, active = well fitted cell-killing curve with a large enough effect; inconclusive = small, poorly fitted or top-dose-only effect; inactive = flat fitted curve, though single readings scatter.
Potency is the fitted concentration of half-maximal effect.

The nature of the assay: Cell Viability - LYMP2-014 (AID 983). Note: nearly all actives have a fitted effect of over 50% in size. Conditions: LYMP2-014 lymphoblastoid cells, viability qHTS; series mostly up to 92.2 µM. The source says: NIH Chemical Genomics Center [NCGC]
NIH Molecular Libraries Screening Centers Network [MLSCN]
National Institutes of Environmental Health Sciences [NIEHS]
National Toxicology Program [NTP]
We have developed a 1536-well cell-based assay for quantitative high throughput screening (qHTS) against a number of cell lines to determine in vitro cytotoxicity of small molecules. This particular assay uses a human lymphoblastoid cell line (LYMP2-014) purchased from Coriell Institute for Medical Research.
NCGC Assay Protocol Summary:
The CellTiter-Glo luminescent cell viability assay (Promega) is a homogeneous method to measure the number of viable cells in culture. The end point readout of this assay is based on quantitation of intracellular ATP, an indicator of metabolic activity, using the luciferase reaction. Luciferase catalyzes the oxidation of beetle Luciferin to oxyluciferin and light in the presence of ATP. The luminescent signal is proportional to amount of ATP present.
Using the CellTiter-Glo luminescent cell viability assay, the amount of cellular ATP was measured in the lymphoblastoid cell line with complete culture medium following compound treatment for 24 hours. The assay was performed in opaque white Kalypsys 1536-well plates. In the screen, tetraoctylammonium bromide was used as positive control. Library compounds were measured for their ability to cause acute toxicity in the cell line, as reflected by a decrease in intracellular ATP levels, in a concentration-dependent manner. […] AC50 values were determined from concentration-response data modeled with the standard Hill equation.
qHTS protocol for CellTiter Glo lymphoblastoid cellular assay
[Step] [Parameter] [Value] [Description]
1. Reagent; 5 uL; 2500 lymphoblastoid cells/well
2. Time; 5 hr; 37 C incubation
4. Controls; 23 nL; Tetraoctylammonium bromide 6.4pM to 92 uM
5. Time; 24 hr; 37 C incubation
6. Reagent; 5 uL; CellTiter Glo reagent
7. Time; 30 min; Room Temperature
8. Detection; Luminescence; Viewlux plate reader
Keywords: cell viability, cytotoxicity, lymphoblastoid cell line, luminescence, NTPHTS, NTPHTS_NCGC, NIEHS, DSSTox, MLSMR, MLSCN, NIH Roadmap, qHTS, NCGC
On the technique in general: Quantitative high-throughput screening tests each substance at several concentrations.
Turning to `C=CC(=O)OCC(CO)(COC(=O)C=C)COC(=O)C=C`, the Potency was 5.01 µM (active). As for `Clc1ccc(C(c2ccc(Cl)cc2)C(Cl)Cl)cc1`, the Potency entry is “inactive”. With `O=[N+]([O-])C(Br)Br` the figure was 15.8 µM (active); with `N#CC(Cl)Cl`, 50.1 µM (active). With `FC(F)(F)c1ccc(Cl)cc1` the entry was “inactive”; with `O=C(O)C1C(C(=O)O)C2(Cl)C(Cl)=C(Cl)C1(Cl)C2(Cl)Cl` (stereo not drawn), “inactive”; with `CN(C)c1ccc(N=O)cc1`, 2.51 µM (active). With `Nc1ccccc1C(=O)OCCc1ccccc1` the entry was “inactive”; with `ClC1=C(Cl)C2(Cl)C3C(Cl)C(Cl)CC3C1(Cl)C2(Cl)Cl` (stereo not drawn), “inactive”; with `[CH3][Hg][Cl]`, 3.98 µM (active).

In the case of `CC(C)CC(C)Nc1ccc(Nc2ccccc2)cc1` (stereo not drawn), the Potency was 39.8 µM (active). With `O=C(CCl)c1ccccc1` the figure was 12.6 µM (active); with `N#CSCSC#N`, 7.94 µM (active); with `C#CCO`, “inactive”. Then `Oc1c(Br)c(Br)c(Br)c(Br)c1Br`, with “inactive”; and `OC(c1ccc(Cl)cc1)(c1ccc(Cl)cc1)C(Cl)(Cl)Cl`, with “inactive”; and `ClC1=C(Cl)C(Cl)(Cl)C(Cl)=C1Cl`, with 7.94 µM (active).

For `c1cc(OCC2CO2)cc(OCC2CO2)c1` (stereo not drawn), the Potency was 39.8 µM (active). With `O=[N+]([O-])c1cc(C(F)(F)F)cc([N+](=O)[O-])c1Cl` the figure was 50.1 µM (active).

`C[C@@H]1CC[C@@]2(OC1)O[C@H]1[C@@H](O)[C@H]3[C@@H]4CC[C@H]5C[C@@H](O[C@@H]6O[C@H](CO)[C@H](O[C@@H]7O[C@H](CO)[C@@H](O)[C@H](O[C@@H]8OC[C@@H](O)[C@H](O)[C@H]8O)[C@H]7O[C@@H]7O[C@H](CO)[C@@H](O)[C@H](O[C@@H]8O[C@H](CO)[C@@H](O)[C@H](O)[C@H]8O)[C@H]7O)[C@H](O)[C@H]6O)[C@H](O)C[C@]5(C)[C@H]4CC[C@]3(C)[C@H]1[C@@H]2C`: the Potency is 25.1 µM (active). With `O=Nc1ccc(Nc2ccccc2)cc1` the figure was 6.31 µM (active); with `CCCCCCCCn1sccc1=O`, 10 µM (active); with `c1ccc2cc3c(cc2c1)-c1cccc2cccc-3c12`, “inactive”.
